Source: PubChem BioAssay AID652015 (National Center for Advancing Translational Sciences (NCATS), 2013)
Records with an inconclusive call do not appear. Activity calls are given as the source filed them. Calls come from the whole dose curve; as a rule, active = well fitted inhibition curve with a large enough effect; inconclusive = small, poorly fitted or top-dose-only effect; inactive = no such curve, though single readings can be large or run the other way.

Each molecule was assayed against Coelenterazine h 2-monooxygenase (Renilla reniformis) (UniProt P27652) (assay: qHTS Assay for Inhibitors of Sea Pansy Luciferase from the GSK Published Protein Kinase Inhibitor Set). Conditions: purified Renilla luciferase, luminescence; series mostly up to 57.5 µM; activity change, negative = inhibition: at the top concentration.
Chain of Coelenterazine h 2-monooxygenase (Renilla reniformis) (P27652 whole entry, looked up): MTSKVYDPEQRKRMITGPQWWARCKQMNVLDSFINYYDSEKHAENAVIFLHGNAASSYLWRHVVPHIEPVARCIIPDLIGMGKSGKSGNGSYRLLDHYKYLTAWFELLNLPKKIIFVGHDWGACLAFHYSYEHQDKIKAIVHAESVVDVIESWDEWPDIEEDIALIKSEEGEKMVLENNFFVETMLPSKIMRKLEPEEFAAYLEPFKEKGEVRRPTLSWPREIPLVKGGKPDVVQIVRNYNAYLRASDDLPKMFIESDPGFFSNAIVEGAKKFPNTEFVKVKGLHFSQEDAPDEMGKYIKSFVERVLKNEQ
Method in brief: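 qHTS (roughly 60 uM down to 300 pM) against 1 nM Renilla luciferase, substrate coelenterazine h 5 uM, Tris acetate pH 7.5 buffer with NaCl, Tween-20 and BSA. Luminescence measured after an average 2 min incubation.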

Activity change, negative = inhibition, inactive:
COC(=O)Nc1nc2ccc(Oc3cccc(NC(=O)Nc4cc(C(F)(F)F)ccc4F)c3)cc2[nH]1 40.9%, NS(=O)(=O)c1ccc(N=Nc2c(O)[nH]c3ccc(-c4cnco4)cc23)cc1 -5.78%, CS(=O)(=O)CCNCc1coc(-c2ccc3ncnc(Nc4ccc(OCc5ccccc5)cc4)c3c2)c1 1.49%, Cc1ccc(-c2cc3c(NC(=O)C4CC4)ncnc3o2)cc1 6.69%, COc1ccc(-c2nn3ncccc3c2-c2ccnc(Nc3ccc(F)c(F)c3)n2)cc1 33.8%, Fc1ccc(-c2nn3ncccc3c2-c2ccnc(Nc3ccc4c(c3)OCCO4)n2)cc1 39.4%, CNC(=O)c1cccc(C#Cc2cncnc2Nc2ccc(OCc3cccc(F)c3)c(Cl)c2)c1 4.44%, CCn1c(-c2nonc2N)nc2ccncc21 12.6%, CCc1ccc(Oc2nccc(-c3c(-c4ccc(F)cc4)ncn3C3CCNCC3)n2)cc1 -14.4%, COc1cc2ncn(-c3cc(OCCc4ccccc4)c(C(N)=O)s3)c2cc1OC 13.2%, CN(C)CCCn1c(-c2nonc2N)nc2cnccc21 11.9%, NC(=O)c1cccc(Nc2nccc(Nc3cccc4[nH]ncc34)n2)c1 18.3%, COc1cc2c(cc1Nc1nc(Nc3ccsc3C(N)=O)c3cc[nH]c3n1)N(C(=O)CN(C)C)CCC2(C)C 25%, Cc1cccc(Nc2ncc(-c3ccccc3)o2)c1 38.5%, CCn1c(-c2nonc2N)nc2c(N3CCCC3)nccc21 48.8%, CCCN(CCS(C)(=O)=O)Cc1ccc(-c2ccc3ncnc(Nc4ccc(OCc5cccc(F)c5)c(Cl)c4)c3c2)o1 42%, COc1cccc(-n2nc(C)c3c(NN=C(C)c4ccncc4)ncnc32)c1 22.2%, CS(=O)(=O)CCNCc1ccc(-c2ccc3ncnc(Nc4ccc(OCc5ccccc5)c(C(F)(F)F)c4)c3c2)o1 22.7%, COc1cccc(-n2ncc3c(NN=Cc4ccncc4)ncnc32)c1 37%, CNC(=O)c1cc(-c2ccc(F)cc2)cc(-c2ccc(S(=O)(=O)N3CCCC3)cc2)c1N 35.8%, Fc1ccc(-c2nc3n(c2-c2ccncc2)CCS3)cc1 37.9%, NC(=O)c1ccc(-c2nc(-c3ccc4c(c3)OCO4)c(-c3ccccn3)[nH]2)cc1 0.676%, CCn1c(-c2nonc2N)nc2cnc(Oc3cccc(NC(=O)c4ccc(N(C)C)cc4)c3)cc21 12.6%, Fc1ccc(-c2ncn(C3CCNCC3)c2-c2ccnc(Oc3ccc(F)c(F)c3)n2)cc1 14.2%, Nc1nc(-c2ccccn2)c(-c2ccc3ncccc3n2)s1 20.8%, CC1(C)CC(n2cnc(-c3ccc(F)cc3)c2-c2ccnc(N)n2)CC(C)(C)N1 31.7%, c1cc(-c2cnn3nc(N4CCOCC4)ccc23)nc(NC2CC2)n1 24.1%, CN1CCC(n2cnc(-c3ccc(F)cc3)c2-c2ccnc(N)n2)CC1 12.6%, Fc1ccc(Nc2nccc(-c3c(-c4ccc(C(F)(F)F)cc4)nn4ncccc34)n2)cc1F 3.07%, O=C1N=c2ccc(N=Cc3c(O)[nH]c4ccccc34)cc2=N1 21.9%, CNC(=O)c1sc(-n2cnc3cc(OC)c(OC)cc32)cc1OCc1ccccc1C(F)(F)F 22.9%, COc1cccc(-n2ncc3c(NN=Cc4ccc(C)cc4)ncnc32)c1 56.8%, Cc1ccc(Nc2ccnc(Nc3cccc(C(N)=O)c3)n2)cc1O 2.39%, Cc1cc(O)cc(C)c1C=Cc1cncc(C(=O)N(C)C)c1 3.41%, CCn1c(-c2nonc2N)nc2ccccc21 19.1%, COc1ccc(-c2nn3ncccc3c2-c2ccnc(Nc3ccc(Cl)c(C(F)(F)F)c3)n2)cc1 59.6%, Cc1cc(O)cc(C)c1C=Cc1cncc(C(=O)OC(C)(C)C)c1 37.2%, Cc1ccc(NC(=O)c2ccoc2)cc1-c1ccc(C(=O)NCC2CC2)cc1 44.8%, Cc1nc(-c2ccccc2)n2nc(NCCCN3CCOCC3)ncc12 7.85%
